Measurements: paper PMC4336329 (PLoS ONE, 2015)
Screen size: about 310,000 compounds; about 2,200 (0.71%) showed an effect of 50% or more. The effect is printed as a negative number. The sample holds strong results, similar compounds and a random draw of the others, so the mix is not that of the screen.

Molecular target: human ether-à-go-go-related gene (hERG) potassium channel (human, UniProt Q12809)
Assay: primary screen, population patch clamp on CHO cells stably expressing hERG; higher = less effect of the substance

Chain of human ether-à-go-go-related gene (hERG) potassium channel (Q12809 whole entry, looked up): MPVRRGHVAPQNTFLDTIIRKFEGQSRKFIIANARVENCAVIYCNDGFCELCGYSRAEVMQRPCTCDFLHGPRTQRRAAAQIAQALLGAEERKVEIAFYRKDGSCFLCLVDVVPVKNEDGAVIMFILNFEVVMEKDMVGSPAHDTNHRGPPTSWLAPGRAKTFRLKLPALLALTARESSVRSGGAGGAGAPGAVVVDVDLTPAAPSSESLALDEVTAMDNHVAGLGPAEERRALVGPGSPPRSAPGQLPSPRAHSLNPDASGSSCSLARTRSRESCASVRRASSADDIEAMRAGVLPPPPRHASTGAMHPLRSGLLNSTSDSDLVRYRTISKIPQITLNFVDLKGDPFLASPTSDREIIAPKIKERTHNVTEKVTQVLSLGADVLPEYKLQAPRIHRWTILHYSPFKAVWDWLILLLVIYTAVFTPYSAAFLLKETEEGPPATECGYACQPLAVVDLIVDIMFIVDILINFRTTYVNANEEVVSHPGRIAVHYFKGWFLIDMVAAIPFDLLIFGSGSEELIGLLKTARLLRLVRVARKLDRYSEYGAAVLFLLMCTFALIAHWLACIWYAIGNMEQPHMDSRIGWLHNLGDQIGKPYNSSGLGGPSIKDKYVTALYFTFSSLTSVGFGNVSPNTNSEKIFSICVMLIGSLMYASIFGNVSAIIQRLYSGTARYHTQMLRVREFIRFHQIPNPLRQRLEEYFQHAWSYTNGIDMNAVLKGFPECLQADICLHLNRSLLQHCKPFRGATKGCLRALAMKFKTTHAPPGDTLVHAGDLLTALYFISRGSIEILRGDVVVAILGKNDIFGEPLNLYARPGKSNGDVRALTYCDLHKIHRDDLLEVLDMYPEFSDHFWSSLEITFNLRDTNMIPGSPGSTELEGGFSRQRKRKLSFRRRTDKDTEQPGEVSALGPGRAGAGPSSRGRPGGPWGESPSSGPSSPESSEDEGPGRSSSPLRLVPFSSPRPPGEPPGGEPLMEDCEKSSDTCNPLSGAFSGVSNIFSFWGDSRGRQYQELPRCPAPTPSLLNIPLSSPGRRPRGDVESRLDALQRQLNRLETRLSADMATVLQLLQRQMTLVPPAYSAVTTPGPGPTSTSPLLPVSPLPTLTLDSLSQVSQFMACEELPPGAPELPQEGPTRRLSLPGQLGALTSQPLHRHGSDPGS

| Compound | hERG current change (%, negative = inhibition) at 1uM [%] |
| --- | --- |
| O=C(ON=C1CCN(c2ccc([N+](=O)[O-])cc2)CC1)c1ccccc1 | -26 |
| CCN(CC)Cc1ccccc1Sc1ccccc1.O=C(O)/C=C\C(=O)O | -6.63 |
| CCOC(=O)Cn1cnc2c(nnn2-c2cccc(OC)c2)c1=O | 17 |
| O=C1CC(N2CCN(C/C=C/c3ccccc3)CC2)C(=O)N1CCc1ccccc1 (centres unmarked) | -4.01 |
| COc1ccccc1N1CCN(CCCNC(=O)Nc2ccccc2)CC1 | -28.8 |
| COC(=O)c1sccc1-n1cccc1C(=O)C(=O)N1CCCC1 | 6.84 |
| Cc1ccc(S(=O)(=O)N2CCN(c3ccccc3)CC2)cc1C(=O)NC1CCCCC1 | 10.8 |
| C[C@H](NC(=O)c1nc[nH]c1C(=O)N[C@@H](CCCCNC(=O)OC(C)(C)C)C(=O)OC(C)(C)C)c1ccccc1 | 19.1 |
| COc1cccc2c1OCC(CN1CCN(Cc3ccccc3)C(CCO)C1)=C2 (centres unmarked) | -4.17 |
| COC(=O)C(C)Sc1nc2c(c(=O)[nH]c(=O)n2C)n1CCCc1ccccc1 (centres unmarked) | -70.1 |
| COc1ccccc1NC(=O)C1CCCN(S(=O)(=O)c2ccc(-n3cnnn3)cc2)C1 (centres unmarked) | -23.5 |
| O=C(NCCc1cccc(Cl)c1)c1cc2ccccc2oc1=O | 12.5 |
| O=C(Nc1cccc(Oc2ccc3c(c2)C(=O)NC3=O)c1)c1cccs1 | -2.79 |
| COc1ccc(N2CCN(CCCNC(=O)c3cc4sccc4n3C)CC2)cc1 | -77.7 |
| O=C(NCc1ccccc1)/C(=C\c1ccc([N+](=O)[O-])cc1)NC(=O)c1ccco1 | -19.6 |
| O=C(c1cc2ccccc2o1)c1nc2c(n1O)CCCCC2 | 9.78 |
| Cc1cc(OCCN2CC(C)OC(C)C2)ccc1[N+](=O)[O-].O=C(O)C(=O)O (centres unmarked) | -5.36 |
| O=C(c1ccc(Cl)cc1)c1cc([N+](=O)[O-])ccc1N1CCOCC1 | 10.3 |
| CC1=CC2=NC(=O)CC(C)(C(=O)N(CC(=O)NC(C)(C)C)Cc3cccs3)N2C=C1 (centres unmarked) | -2.79 |
| CN1CCN(c2nc(-c3ccc(Cl)cc3Cl)nc3ccccc23)CC1 | -58.1 |
| OCCC1CN(CC#Cc2ccccc2)CCN1C1CCCC1 (centres unmarked) | -7.79 |

| Compound | hERG current change (%, negative = inhibition) at 1uM [%] |
| --- | --- |
| COc1ccc(C(=O)C2CCCN(Cc3cccn3-c3ccc(Cl)cn3)C2)c(OC)c1 (centres unmarked) | -45.8 |
| C=CCn1c(SCC(=O)N2CCCCC2)nc(O)cc1=O | 4.63 |
| COc1cccc(C(=O)C2CCCN(Cc3cccn3-c3ccccn3)C2)c1 (centres unmarked) | -84 |
| Cc1ccc(C)c(S(=O)(=O)NCC(=O)NCc2ccco2)c1 | 4.55 |
| Cc1ccc(C(=O)NCCN2C3=NC[C@H](C)N3C[C@H]2Cc2ccc(O)cc2)cc1Br | 9.94 |
| CC(=O)N(C(C)=O)S(=O)(=O)c1ccc(N=NN2CCCCC2)cc1 | 11.6 |
| CCc1ccc(C(=O)c2cnc3ccc(OC)cc3c2N2CCN(CC)CC2)cc1 | -46.6 |
| COc1ccc(CCNC(=O)Cn2c(=O)n(CC3CCCO3)c(=O)c3ccccc32)cc1OC (centres unmarked) | 3.58 |
| Cc1ccccc1CC1(CO)CCCN(C(=O)c2ccccc2Cl)C1 (centres unmarked) | -70.4 |
| CCCCCn1c(=NC(=O)c2cccnc2)c(C#N)cc2c(=O)n3cccc(C)c3nc21 | -5.66 |
| Cc1ccc(Cn2c(SCCN3CCCCC3)nc3c2c(=O)[nH]c(=O)n3C)cc1 | -77.5 |
| O=C(c1cc([N+](=O)[O-])ccc1N1CCOCC1)N1CCN(c2ccc([N+](=O)[O-])cc2)CC1 | -74 |
| CS(=O)(=O)O.O.Oc1ccc2c3c1O[C@H]1c4oc5ccccc5c4C[C@@]4(O)[C@@H](C2)N(CC2CC2)CC[C@]314 | -68.1 |
| NNc1nnc2c3cc(F)ccc3n(Cc3ccccc3)c2n1 | 2.58 |
| COc1cc(OC)cc(C(=O)N2CCN(C3CCCCC3)CC2)c1.O=C(O)C(=O)O | -2.01 |
| CCN(C(=O)c1cccs1)c1nc(-c2ccc(OC)cc2)cs1 | 13.4 |
| O=C(CCCC(=O)OCC(=O)c1ccc(F)cc1)Nc1cc(C(F)(F)F)ccc1Cl | 12 |
| CCc1c(C)nc2ncnn2c1NCc1cccs1 | 6.69 |
| CCN(CC)CC(=O)Nc1ccc(Cl)cc1C(=O)c1ccccc1 | 6.87 |
| COc1ccccc1NC(=O)CSc1nnnn1C | 16.4 |
| CS(=O)(=O)N1CCN(C(=O)c2ccc(-c3ccccc3)cc2)CC1 | 9.18 |

| Compound | hERG current change (%, negative = inhibition) at 1uM [%] |
| --- | --- |
| Cc1oc(-c2ccccc2F)nc1CN1CCC(C(=O)NCCC2=CCCCC2)CC1 | -51.1 |
| CCCn1c(SCC(=O)Nc2cccc(F)c2)nc(O)cc1=O | 9.12 |
| CCc1ccccc1OCCCN1CCCC1.O=C(O)C(=O)O | 3.26 |
| Cn1c(=O)[nH]c(=O)c2c1nc(SCCN1CCOCC1)n2Cc1ccccc1 | -12 |
| CCCCN(CCCC)/C(N)=N/c1nc(C)cc(C)n1 | -51.8 |
| O=C(O)C1CCCN1c1nc(-c2ccc(Cl)c(Cl)c2)cc(C(F)(F)F)n1 (centres unmarked) | 7.97 |
| Cc1ccc2nc3c(cc(C(=O)NC4CCS(=O)(=O)C4)n3Cc3ccccc3)c(=O)n2c1 (centres unmarked) | 21.4 |
| Cc1ccc(S(=O)(=O)N(C)C)cc1NC(=O)COC(=O)C1CC1 | 17.3 |
| CCn1cc(C(=O)NCCCN2CCCC(C)C2)c(=O)c2cc(S(=O)(=O)N3CCc4ccccc4C3)ccc21 (centres unmarked) | -64.2 |
| OC(COC(c1ccccc1)c1ccccc1)CN1CCN(c2ccccn2)CC1 (centres unmarked) | -73.5 |
| Cc1ccc2nc3c(cc(C(=O)NCc4ccco4)c(=N)n3C3CCCC3)c(=O)n2c1 | -83.2 |
| COc1ccc(CCNC(=O)c2cc3c(=O)n4cccc(C)c4nc3n(CCCN3CCOCC3)c2=N)cc1 | -85.1 |
| CCOc1ccc(Br)cc1S(=O)(=O)NC1CC(C)(C)NC(C)(C)C1 | 17 |
| CCN(CC)S(=O)(=O)c1ccc(C)c(NC(=O)CN2CCN(C)CC2)c1.O=C(O)C(=O)O | 6 |
| O=C(c1ccc(C(F)(F)F)cc1)C1CCCN(C2CCSCC2)C1 (centres unmarked) | -64.4 |
| CSc1cccc(NC(=S)N(CCCN2CCCC2)Cc2cccs2)c1 | -17.9 |
| COc1ccc(NC(=S)N2CCN(c3ccc([N+](=O)[O-])cc3)CC2)cc1OC | -82.2 |
| CC(C)n1cc(CN2CCC(n3nccc3NC(=O)C3CCCC3)CC2)cn1 | 6.1 |
| Cc1cc(C(=O)N2CCCC(N3CCN(c4cccc(Cl)c4)CC3)C2)no1 (centres unmarked) | 10.5 |
| Cc1ccc(C)c(NC(=O)Cn2nc(-c3ccccc3)nc2-c2ccccc2)c1 | 16.6 |
| N#Cc1cccnc1N1CCN(C(=O)c2ccco2)CC1 | 12.7 |

| Compound | hERG current change (%, negative = inhibition) at 1uM [%] |
| --- | --- |
| O=C1CC(c2ccc(S(=O)(=O)NC3CC3)cc2)CN1 (centres unmarked) | 2.43 |
| Cc1ccc(-n2c(SCC(N)=O)nnc2-c2ccccn2)cc1C | 13 |
| COc1ccc(OCC(=O)N2CCN(C(=O)COc3ccccc3)CC2)cc1 | -24.7 |
| O=[N+]([O-])c1cc(C(F)(F)F)ccc1NC1CCN(Cc2ccccc2)CC1 | 3.28 |
| CN(C)CCCN(C(=O)CCc1ccccc1)c1nc2ccc(F)cc2s1.Cl | -24.8 |
| C=CCn1c(O)c(C(CC)=NCc2ccco2)c(=O)[nH]c1=O | 2.16 |
| Cc1ccc(N=C2NC(=O)C(CC(=O)O)S2)cc1 (centres unmarked) | 8.56 |
| CCOC(=O)C1CCN(Cc2ccc(Cl)nc2)CC1 | 11.6 |
| CCCCOc1ccc(CN(C)c2ncnc(N)n2)cc1 | -1.16 |
| Cc1ccc([C@H]2C(C#N)=C(N)Oc3cc(C)oc(=O)c32)o1 | 12.8 |
| CC(C)(C)C(=O)N1NC(=Nc2ccccc2)SC1(C)C | 7.38 |
| c1ccc(CSc2nnc(-c3ccco3)n2Cc2ccccc2)cc1 | -6.43 |
| Brc1ccc(NC(c2ccccc2)c2ccncc2)cc1.Cl (centres unmarked) | 17.3 |
| CC1(C)Cc2c(cnn2-c2ccccc2)C(NC(=O)CCc2ccc(=O)[nH]n2)C1 (centres unmarked) | 8.83 |
| CN(C)CCN(C(=O)C1=COCCO1)c1nc2ccc(Cl)cc2s1.Cl | -62.4 |
| CCNC(=S)N1CCN(Cc2ccccc2)CC1.O=C(O)C(=O)O | -7.37 |
| C[C@H](OC(=O)n1ccnc1)[C@@H]1O[C@@]2(C)CCC[C@@H]1O2 | 15.1 |
| CCOc1ccc(-c2nc(-c3ccccc3C)no2)cc1 | 10.9 |
| CCCCc1ccc(-c2nc(NC(=O)C3C4CCC(O4)C3C(=O)O)sc2C)cc1 (centres unmarked) | 11.9 |
| COc1cc(CN2CCC(n3nccc3NC(=O)C3CCOC3)CC2)ccc1F (centres unmarked) | 2.37 |
